Inconclusive results are not listed. Calls of active or inactive are those of the source. Calls come from the whole dose curve; as a rule, active = well fitted curve in the direction sought with a large enough effect; inconclusive = small, poorly fitted or top-dose-only effect, or another doubt; inactive = no such curve, though single readings can be large; an effect the other way counts as inactive or inconclusive.
Experiments:
[1] = biological target: Cellular tumor antigen p53 (Homo sapiens) (UniProt P04637); experiment: Primary qHTS for small molecule compounds that upregulate eGFP-tagged delta133p53alpha (in N-terminal) cells. (AID 2060322); conditions: NCI-H358 eGFP-delta133p53alpha fluorescence, 24 h; activation: stronger effect = higher value;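 note: cells pre-induced with doxycycline then dosed without doxycycline; 0% = DMSO vehicle and 100% = reference activator; nearly all actives have a fitted effect of over 75% in size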
Sequence of Cellular tumor antigen p53 (Homo sapiens) (P04637 whole entry, looked up): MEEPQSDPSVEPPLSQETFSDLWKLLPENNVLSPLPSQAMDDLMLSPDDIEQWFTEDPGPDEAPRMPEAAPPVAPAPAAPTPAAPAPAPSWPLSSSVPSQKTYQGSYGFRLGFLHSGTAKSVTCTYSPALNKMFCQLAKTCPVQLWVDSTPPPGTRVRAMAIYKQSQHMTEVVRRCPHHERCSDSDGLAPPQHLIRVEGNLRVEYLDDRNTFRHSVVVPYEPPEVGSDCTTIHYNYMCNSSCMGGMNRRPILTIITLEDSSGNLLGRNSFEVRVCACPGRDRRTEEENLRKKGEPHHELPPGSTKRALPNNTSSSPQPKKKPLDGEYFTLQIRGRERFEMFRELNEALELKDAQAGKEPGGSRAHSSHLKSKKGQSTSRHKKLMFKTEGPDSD
In short: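 NCI-H358 cells pre-induced 24 h with 10 ng/ml doxycycline for eGFP-delta133p53alpha, plated dox-free and exposed 24 h at 37C to titrated compounds. Fixed, Hoechst-stained; gated GFP peak intensity by laser scanning cytometry, normalized to DMSO (0%) and 57.5 uM 5-azacytidine (100%).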

[2] = biological target: Aldehyde dehydrogenase, mitochondrial (Homo sapiens) (UniProt P05091); experiment: qHTS for Inhibitors of the Aldehyde Dehydrogenase Family (ALDH2) Primary screen (AID 2061308); conditions: ALDH2 enzyme inhibition qHTS, 1536-well; series mostly up to 56 µM;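 note: plate controls were vehicle for no effect and reference inhibitor for full effect; nearly all actives have a fitted effect of over 55% in size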
[3] = biological target: Retinaldehyde dehydrogenase 3 (Homo sapiens) (UniProt P47895); experiment: qHTS for Inhibitors of the Aldehyde Dehydrogenase Family (ALDH1A3) Primary screen (AID 2061315); conditions: ALDH inhibition qHTS; series mostly up to 56 µM;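 note: plate controls were DMSO vehicle for no effect and reference inhibitor for full effect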

CCCCc1nc(C)c(CC(=S)N(C)C)c(=O)n1Cc1ccc(-c2ccccc2-c2nn[nH]n2)cc1
inactive: activation [1] 18.1% | Potency [2] | Potency [3]

CC(=O)O[C@@H]1[C@H](O[C@@H]2O[C@@H](CO)[C@H](O)[C@H]2O)[C@@H](O[C@@H]2O[C@@H](C)[C@H](O[C@@H]3OC[C@@H](O)[C@H](O)[C@H]3O)[C@@H](O)[C@H]2O)[C@H](OC(=O)[C@]23CCC(C)(C)C[C@H]2C2=CCC4[C@@]5(C)CC[C@H](O[C@@H]6O[C@H](C(=O)O)[C@@H](O)[C@H](O)[C@H]6O[C@@H]6O[C@H](CO)[C@H](O)[C@H](O)[C@H]6O)[C@@](C)(C=O)C5CC[C@@]4(C)[C@]2(C)CC3)O[C@@H]1C (some centres not stated)
inactive: activation [1] -13.7% | activity change, negative = inhibition [2] 4.21% [at 11.2 µM] | activity change, negative = inhibition [3] 3.44% [at 11.2 µM]

CC(=O)O[C@H]1CC[C@H](C)[C@@]2(C)[C@H](OC(C)=O)c3c(C)coc3C(=O)[C@H]12
inactive: activation [1] -3.82% | Potency [2] | Potency [3]

C=C1CC23CCC4[C@@](C)(CCC[C@@]4(C)C(=O)O)C2CCC1C3 (some centres not stated)
inactive: activation [1] 6.25% | Potency [2] | Potency [3]

O=C1C[C@@]2(C(=O)N1)C(=O)N(Cc1ccc(Br)cc1F)C(=O)c1cccn12
inactive: activation [1] -11.7% | Potency [2] | Potency [3]

CC(=O)O[C@@H]1C(O)C[C@@]2(C)C(CC[C@@H](C)C23Cc2c(O)cc4c(c2O3)CNC4=O)C1(C)C (some centres not stated)
inactive: activation [1] -14.5% | Potency [2] | Potency [3]

C[C@@H]1O[C@@H](OC[C@H]2O[C@@H](OCc3ccccc3)[C@H](O)[C@@H](O)[C@@H]2O)[C@H](O)[C@H](O)[C@H]1O
inactive: activation [1] 15.3% | Potency [2] | Potency [3]

NC(N)=N/N=C/c1ccccc1Cl
inactive: activation [1] 3.67% | Potency [2] | Potency [3]

C[C@@H]1CCC2C(C)(C)[C@H](O)CC[C@]2(C)[C@@]12Cc1c(O)cc3c(c1O2)CN([C@@H](CCC(=O)O)C(=O)O)C3=O (some centres not stated)
inactive: activation [1] -9.16% | Potency [2] | Potency [3]

C=C[C@]1(C)C=C2CCC3C(C)(CCC[C@@]3(C)C(=O)O)C2CC1 (some centres not stated)
inactive: activation [1] 3.57% | Potency [2] | Potency [3]

CC1C2=CC(=O)OC2(O)CC2C1CCC1C(C)(C)CCC(O)C21C (configuration not stated)
inactive: activation [1] 0.763% | Potency [2] | Potency [3]

N#C[C@@H]1C[C@H](F)CN1C(=O)CNC1[C@H]2CN(C(=O)c3ccc(F)cc3)C[C@@H]12 (some centres not stated)
inactive: activation [1] -1% | Potency [2] | Potency [3]

C[C@@H]1CC[C@]2(C(=O)O[C@@H]3O[C@H](CO)[C@@H](O)[C@H](O)[C@H]3O)CC[C@]3(C)C(=CCC4[C@@]5(C)C[C@@H](O)[C@H](O)[C@@](C)(C(=O)O[C@H]6[C@H](O)C[C@@]7(C)C(CC[C@]8(C)C7CC=C7[C@H]9[C@](C(=O)O[C@@H]%10O[C@H](CO)[C@@H](O)[C@H](O)[C@H]%10O)(CC[C@@H](C)[C@@]9(C)O)CC[C@]78C)[C@@]6(CO)C(=O)O)C5CC[C@]43C)[C@@H]2[C@]1(C)O (some centres not stated)
inactive: activation [1] 0% | activity change, negative = inhibition [2] -16.3% [at 11.2 µM] | activity change, negative = inhibition [3] -6.62% [at 11.2 µM]

CC(=O)[C@@H]1C[C@H](C(C)(C)O[C@@H]2O[C@H](CO)[C@@H](O)[C@H](O)[C@H]2O)CC[C@@]2(CO)OC(=O)C[C@@H]12
inactive: activation [1] -6.11% | Potency [2] | Potency [3]

Cc1ccc(C)c(NC(=O)[C@@H]2CCCN2S(=O)(=O)c2cccc3cccnc23)c1
inactive: activation [1] -4.33% | Potency [2] | Potency [3]

CCCCCCCOc1cc2c(cc1/C(C)=C/c1ccc(C(=O)O)cc1)C(C)(C)CCS2(=O)=O
inactive: activation [1] 3% | Potency [2] | Potency [3]

CC(C)(C)NCc1cc(Nc2ccnc3cc(Cl)ccc23)c2c(c1O)CCCC2
inactive: activation [1] -11% | activity change, negative = inhibition [2] -0.555% [at 0.464 µM] | activity change, negative = inhibition [3] -4.88% [at 0.464 µM]

C[C@]1(CO)CCC[C@]2(C)C3=C(CCC12)COC3 (some centres not stated)
inactive: activation [1] -8.04% | Potency [2] | Potency [3]

C[C@@H]1O[C@@H](O[C@H]2[C@H](OC(=O)[C@]34CCC(C)(C)C[C@H]3C3=CCC5[C@@]6(C)C[C@@H](O)[C@@H](O[C@@H]7O[C@H](CO)[C@@H](O)[C@H](O)[C@H]7O)[C@@](C)(CO)C6[C@H](O)C[C@@]5(C)[C@]3(C)CC4)OC[C@H](O)[C@@H]2O)[C@H](O)[C@H](O[C@@H]2OC[C@](O)(CO)[C@H]2O)[C@H]1O[C@@H]1OC[C@@H](O)[C@H](O[C@H]2O[C@H](C)[C@@H](O)[C@H](O)[C@@H]2O)[C@H]1O (some centres not stated)
inactive: activation [1] 6.25% | activity change, negative = inhibition [2] 9.79% [at 11.2 µM] | activity change, negative = inhibition [3] 2.17% [at 11.2 µM]
